# In article PMC11006913:
# Changes are numbered by the printed parent chain.
# Legend:
# Assay in all cases: PBM; 200 nM protein, PBS
# Settings in all cases: dsDNA, one strand shown
# PRRX1 [1] = molecular target: PRRX1 (Homo sapiens, UniProt P54821 80-166, F113S)
# PRRX1 [2] = molecular target: PRRX1 (Homo sapiens, UniProt P54821 80-166)
# SIX6 [3] = molecular target: T1, SIX6 (Homo sapiens, UniProt O95475 114-200, T165P)
# T1 sequence: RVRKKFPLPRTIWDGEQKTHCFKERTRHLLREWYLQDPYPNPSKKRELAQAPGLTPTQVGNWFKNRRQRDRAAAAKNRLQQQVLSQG
# SIX6 [4] = molecular target: T2, SIX6 (Homo sapiens, UniProt O95475 114-200, H141N)
# T2 sequence: T1 sequence with H28N, P52T
# SIX6 [5] = molecular target: T3, SIX6 (Homo sapiens, UniProt O95475 114-200, T165G)
# T3 sequence: T1 sequence with P52G
# SIX6 [6] = molecular target: T4, SIX6 (Homo sapiens, UniProt O95475 114-200, T139Q)
# T4 sequence: T1 sequence with T26Q, P52T
# SIX6 [7] = molecular target: T5, SIX6 (Homo sapiens, UniProt O95475 114-200, T165A)
# T5 sequence: T1 sequence with P52A
# SIX6 [8] = molecular target: T6, SIX6 (Homo sapiens, UniProt O95475 114-200, L167V)
# T6 sequence: T1 sequence with P52T, L54V
# PRRX1 (Homo sapiens, UniProt P54821 80-166), sequence (P54821 80-166): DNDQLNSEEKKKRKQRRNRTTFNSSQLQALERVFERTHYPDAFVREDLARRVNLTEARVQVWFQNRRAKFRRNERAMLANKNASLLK
# PRRX1 (Homo sapiens, UniProt P54821 80-166, F113S), sequence (P54821 80-166 F113S): as the sequence (P54821 80-166) above, with F34S counted along it
sequence,measurement,setting,value
CCCAGGGA,binding signal,PRRX1 [1],"9.4 upbm affinity estimate (log intensity, higher = more binding, comparable within an allelic series)"
same,binding signal,PRRX1 [2],"9.28 upbm affinity estimate (log intensity, higher = more binding, comparable within an allelic series)"
AGCTCGCA,binding signal,PRRX1 [1],"9.52 upbm affinity estimate (log intensity, higher = more binding, comparable within an allelic series)"
same,binding signal,PRRX1 [2],"9.05 upbm affinity estimate (log intensity, higher = more binding, comparable within an allelic series)"
CGTGTGCA,binding signal,PRRX1 [1],"9.54 upbm affinity estimate (log intensity, higher = more binding, comparable within an allelic series)"
same,binding signal,PRRX1 [2],"9.31 upbm affinity estimate (log intensity, higher = more binding, comparable within an allelic series)"
CCGACCCC,binding signal,PRRX1 [1],"9.1 upbm affinity estimate (log intensity, higher = more binding, comparable within an allelic series)"
same,binding signal,PRRX1 [2],"9.36 upbm affinity estimate (log intensity, higher = more binding, comparable within an allelic series)"
GCGCCAGA,binding signal,PRRX1 [1],"9.32 upbm affinity estimate (log intensity, higher = more binding, comparable within an allelic series)"
same,binding signal,PRRX1 [2],"9.56 upbm affinity estimate (log intensity, higher = more binding, comparable within an allelic series)"
CCCCAATA,binding signal,PRRX1 [1],"9.73 upbm affinity estimate (log intensity, higher = more binding, comparable within an allelic series)"
same,binding signal,PRRX1 [2],"11 upbm affinity estimate (log intensity, higher = more binding, comparable within an allelic series)"
CGACGGAA,binding signal,PRRX1 [1],"9.54 upbm affinity estimate (log intensity, higher = more binding, comparable within an allelic series)"
same,binding signal,PRRX1 [2],"9.34 upbm affinity estimate (log intensity, higher = more binding, comparable within an allelic series)"
GCCAGCAC,binding signal,PRRX1 [1],"9.45 upbm affinity estimate (log intensity, higher = more binding, comparable within an allelic series)"
same,binding signal,PRRX1 [2],"9.5 upbm affinity estimate (log intensity, higher = more binding, comparable within an allelic series)"
GAATTATC,binding signal,PRRX1 [1],"10.5 upbm affinity estimate (log intensity, higher = more binding, comparable within an allelic series)"
same,binding signal,PRRX1 [2],"12.9 upbm affinity estimate (log intensity, higher = more binding, comparable within an allelic series)"
TTAACAAA,binding signal,PRRX1 [1],"10.5 upbm affinity estimate (log intensity, higher = more binding, comparable within an allelic series)"
same,binding signal,PRRX1 [2],"12.4 upbm affinity estimate (log intensity, higher = more binding, comparable within an allelic series)"
AGGTTTAA,binding signal,PRRX1 [1],"10.1 upbm affinity estimate (log intensity, higher = more binding, comparable within an allelic series)"
same,binding signal,PRRX1 [2],"11.4 upbm affinity estimate (log intensity, higher = more binding, comparable within an allelic series)"
CCAGAGTC,binding signal,PRRX1 [1],"9.5 upbm affinity estimate (log intensity, higher = more binding, comparable within an allelic series)"
same,binding signal,PRRX1 [2],"9.46 upbm affinity estimate (log intensity, higher = more binding, comparable within an allelic series)"
GCACGTCC,binding signal,PRRX1 [1],"9.49 upbm affinity estimate (log intensity, higher = more binding, comparable within an allelic series)"
same,binding signal,PRRX1 [2],"9.27 upbm affinity estimate (log intensity, higher = more binding, comparable within an allelic series)"
AGCACCCT,binding signal,PRRX1 [1],"9.32 upbm affinity estimate (log intensity, higher = more binding, comparable within an allelic series)"
same,binding signal,PRRX1 [2],"9.38 upbm affinity estimate (log intensity, higher = more binding, comparable within an allelic series)"
TCGTAACA,binding signal,PRRX1 [1],"10.2 upbm affinity estimate (log intensity, higher = more binding, comparable within an allelic series)"
same,binding signal,PRRX1 [2],"11.3 upbm affinity estimate (log intensity, higher = more binding, comparable within an allelic series)"
CAGAGAGC,binding signal,PRRX1 [1],"9.56 upbm affinity estimate (log intensity, higher = more binding, comparable within an allelic series)"
same,binding signal,PRRX1 [2],"9.55 upbm affinity estimate (log intensity, higher = more binding, comparable within an allelic series)"
ATCATCAC,binding signal,PRRX1 [1],"10.1 upbm affinity estimate (log intensity, higher = more binding, comparable within an allelic series)"
same,binding signal,PRRX1 [2],"11.5 upbm affinity estimate (log intensity, higher = more binding, comparable within an allelic series)"
AACCAATT,binding signal,PRRX1 [1],"10.4 upbm affinity estimate (log intensity, higher = more binding, comparable within an allelic series)"
same,binding signal,PRRX1 [2],"12.6 upbm affinity estimate (log intensity, higher = more binding, comparable within an allelic series)"
AGGAGAGC,binding signal,PRRX1 [1],"9.35 upbm affinity estimate (log intensity, higher = more binding, comparable within an allelic series)"
same,binding signal,PRRX1 [2],"9.36 upbm affinity estimate (log intensity, higher = more binding, comparable within an allelic series)"
GCTCCAGA,binding signal,PRRX1 [1],"9.35 upbm affinity estimate (log intensity, higher = more binding, comparable within an allelic series)"
same,binding signal,PRRX1 [2],"9.02 upbm affinity estimate (log intensity, higher = more binding, comparable within an allelic series)"
CAGAACCC,binding signal,PRRX1 [1],"9.51 upbm affinity estimate (log intensity, higher = more binding, comparable within an allelic series)"
same,binding signal,PRRX1 [2],"9.39 upbm affinity estimate (log intensity, higher = more binding, comparable within an allelic series)"
GGCCCTAC,binding signal,PRRX1 [1],"9.21 upbm affinity estimate (log intensity, higher = more binding, comparable within an allelic series)"
same,binding signal,PRRX1 [2],"9.08 upbm affinity estimate (log intensity, higher = more binding, comparable within an allelic series)"
GAAAGACC,binding signal,PRRX1 [1],"9.56 upbm affinity estimate (log intensity, higher = more binding, comparable within an allelic series)"
same,binding signal,PRRX1 [2],"9.45 upbm affinity estimate (log intensity, higher = more binding, comparable within an allelic series)"
CCATGACG,binding signal,PRRX1 [1],"9.32 upbm affinity estimate (log intensity, higher = more binding, comparable within an allelic series)"
same,binding signal,PRRX1 [2],"9.37 upbm affinity estimate (log intensity, higher = more binding, comparable within an allelic series)"
CTAGACCC,binding signal,PRRX1 [1],"9.44 upbm affinity estimate (log intensity, higher = more binding, comparable within an allelic series)"
same,binding signal,PRRX1 [2],"9.31 upbm affinity estimate (log intensity, higher = more binding, comparable within an allelic series)"
CTGGATCC,binding signal,SIX6 [3],"9.18 upbm affinity estimate (log intensity, higher = more binding, comparable within an allelic series)"
AGGGGATC,binding signal,SIX6 [3],"9.22 upbm affinity estimate (log intensity, higher = more binding, comparable within an allelic series)"
AACGATAC,binding signal,SIX6 [4],"11.1 upbm affinity estimate (log intensity, higher = more binding, comparable within an allelic series)"
same,binding signal,SIX6 [5],"11.2 upbm affinity estimate (log intensity, higher = more binding, comparable within an allelic series)"
same,binding signal,SIX6 [6],"11.2 upbm affinity estimate (log intensity, higher = more binding, comparable within an allelic series)"
same,binding signal,SIX6 [7],"11 upbm affinity estimate (log intensity, higher = more binding, comparable within an allelic series)"
same,binding signal,SIX6 [8],"10.9 upbm affinity estimate (log intensity, higher = more binding, comparable within an allelic series)"
CCGGATCG,binding signal,SIX6 [3],"9.19 upbm affinity estimate (log intensity, higher = more binding, comparable within an allelic series)"
CGATACCG,binding signal,SIX6 [3],"9.14 upbm affinity estimate (log intensity, higher = more binding, comparable within an allelic series)"
GGATCCCC,binding signal,SIX6 [3],"9.23 upbm affinity estimate (log intensity, higher = more binding, comparable within an allelic series)"
GGATCCGA,binding signal,SIX6 [3],"9.08 upbm affinity estimate (log intensity, higher = more binding, comparable within an allelic series)"
CGATACGC,binding signal,SIX6 [3],"9.24 upbm affinity estimate (log intensity, higher = more binding, comparable within an allelic series)"
CAGGATCA,binding signal,SIX6 [3],"9.29 upbm affinity estimate (log intensity, higher = more binding, comparable within an allelic series)"
AAGGATCC,binding signal,SIX6 [3],"9.15 upbm affinity estimate (log intensity, higher = more binding, comparable within an allelic series)"
GATCCCCA,binding signal,SIX6 [3],"9.34 upbm affinity estimate (log intensity, higher = more binding, comparable within an allelic series)"
CCTGGAAC,binding signal,PRRX1 [1],"9.61 upbm affinity estimate (log intensity, higher = more binding, comparable within an allelic series)"
same,binding signal,PRRX1 [2],"9.32 upbm affinity estimate (log intensity, higher = more binding, comparable within an allelic series)"
CCGGATAC,binding signal,SIX6 [3],"9.26 upbm affinity estimate (log intensity, higher = more binding, comparable within an allelic series)"
CGCGGATC,binding signal,SIX6 [3],"9.18 upbm affinity estimate (log intensity, higher = more binding, comparable within an allelic series)"
CGATCCGC,binding signal,SIX6 [3],"9.21 upbm affinity estimate (log intensity, higher = more binding, comparable within an allelic series)"
CTGATACA,binding signal,SIX6 [4],"11 upbm affinity estimate (log intensity, higher = more binding, comparable within an allelic series)"
same,binding signal,SIX6 [7],"11 upbm affinity estimate (log intensity, higher = more binding, comparable within an allelic series)"
CCTGGATC,binding signal,SIX6 [3],"9.18 upbm affinity estimate (log intensity, higher = more binding, comparable within an allelic series)"
